# Laboratory results reported in the antibiotic and cytotoxicity screens of Wong et al. (2023).
# The whole screen tested about 39,000 compounds, of which about 3,300 (8.5%) were called active. The full list was thinned out, with actives kept by preference.
# Test system: HepG2
# Assay: cytotoxicity call (relative viability < 0.9)
# Details: 10 µM
row,SMILES,cytotoxicity call
1,C[C@@H]1CN([C@@H](C)CO)C(=O)c2cc(NC(=O)Nc3ccc(C(F)(F)F)cc3)ccc2O[C@@H]1CN(C)Cc1ccncc1,inactive
2,Cc1ccc(S(=O)(=O)N[C@@H](Cc2ccccc2)C(=O)NCCCn2cc(-c3cccc(/C=C/C(=O)NO)c3)nn2)cc1,active
3,CN1CCN(C(=O)C[C@@H]2C=C[C@H](NC(=O)Nc3ccccc3F)[C@H](CO)O2)CC1,inactive
4,CCC1C(=O)OCC1Cc1cncn1C.O=[N+]([O-])O (stereo not drawn),inactive
5,COCC(=O)Nc1ccc2c(c1)OC[C@@H](C)N(Cc1ccccc1F)C[C@H](C)[C@H](OC)CN(C)C2=O,inactive
6,Cc1ccc(S(=O)(=O)N[C@@H]2CC[C@H](CC(=O)N3CCC(Cc4ccccc4)CC3)O[C@@H]2CO)cc1,inactive
7,O=C(Nc1ccc([N+](=O)[O-])cc1Cl)c1cc(Cl)ccc1O,active
8,C[C@H](C(=O)N(C)C[C@@H]1OCc2ccccc2-c2c(n(C)c3ccccc23)C(=O)N([C@@H](C)CO)C[C@@H]1C)c1ccccc1,inactive
9,Cc1ccc(S(=O)(=O)N(C)C[C@@H]2Oc3c(NC(=O)C4CCOCC4)cccc3C(=O)N([C@@H](C)CO)C[C@@H]2C)cc1,inactive
10,C[C@@H]1CCCCO[C@@H](CN(C)S(=O)(=O)c2ccc(F)cc2)[C@@H](C)CN([C@H](C)CO)C(=O)c2cc(NC(=O)NC3CCCCC3)ccc2O1,inactive
11,CO[C@H]1O[C@H](CO)[C@@H](OC(=O)Nc2ccccc2)[C@@H]2OC(=O)[C@@H](Cc3ccc4ccccc4c3)C/C=C/C[C@H](Cc3ccc4ccccc4c3)C(=O)O[C@@H]12,inactive
12,C[C@@H]1CN([C@@H](C)CO)C(=O)c2cc(NC(=O)c3ccccc3)ccc2O[C@@H](C)CCCCO[C@H]1CN(C)Cc1ccccc1,inactive
13,C[C@H]1CCCCO[C@H](CN(C)C(=O)Nc2ccc3c(c2)OCO3)[C@@H](C)CN([C@@H](C)CO)C(=O)c2cc(NS(=O)(=O)c3cccs3)ccc2O1,inactive
14,CCC(NC(C)C)C(O)c1ccc(O)c(O)c1.CS(=O)(=O)O (stereo not drawn),inactive
15,C[C@@H]1CN([C@H](C)CO)C(=O)Cc2cc(NC(=O)CCCCCC(=O)Nc3ccccc3N)ccc2O[C@@H]1CN(C)Cc1ccc(C(F)(F)F)cc1,active
16,C[C@@H]1CN([C@@H](C)CO)C(=O)c2cccc(NS(=O)(=O)c3ccccc3)c2O[C@H]1CN(C)S(=O)(=O)c1cccs1,inactive
17,Cc1ccc(S(=O)(=O)Nc2ccc3c(c2)CC(=O)N([C@@H](C)CO)C[C@@H](C)[C@H](CN(C)Cc2ccc(Cl)c(Cl)c2)O3)cc1,inactive
18,C[C@@H]1CCCCO[C@H](CN(C)Cc2ccccc2)[C@H](C)CN([C@@H](C)CO)C(=O)c2cc(NC(=O)Nc3ccc(C(F)(F)F)cc3)ccc2O1,active
19,C[C@H](CO)N1C[C@H](C)[C@H](CN(C)C(=O)[C@H](C)c2ccccc2)OCc2ccccc2-c2c(n(C)c3ccccc23)C1=O,active
20,OCCN1CNC(=S)NC1,inactive
21,C[C@@H]1CN([C@H](C)CO)C(=O)c2cc(NC(=O)CCC(F)(F)F)ccc2O[C@@H](C)CCCCO[C@H]1CN(C)C(=O)Nc1cccc2ccccc12,active
